# Source: PubChem BioAssay (NCATS)
# Inconclusive results are not listed. Where a call stands in place of a potency, no number is given. Values without a mark were called inactive. Active and inactive are the calls of the source. Calls follow the shape of the dose curve; as a rule, active = well fitted curve in the direction sought with a large enough effect; inconclusive = small, poorly fitted or top-dose-only effect, or another doubt; inactive = no such curve, though single readings can be large; an effect the other way counts as inactive or inconclusive. Numbered stars: 1 amine (or outer) side, 2 acyl side, 3 side chain; on linkers, the order of the positions; unused ones are H or OH. Bridge positions count the residues as written; N and C are the ends. Square brackets hold non-standard residues; d marks the D form. Peptide text beside a SMILES is read from it. I, II: the chains in the order shown. Actinocin(9to1) = Cc1c2oc3c(C)ccc(C(=O)[*:1])c3nc-2c(C(=O)[*:2])c(N)c1=O; NMeV = CN[C@H](C(=O)O)C(C)C; Sar = CNCC(=O)O
# How the values were obtained:
# [1] = qHTS of pediatric cancer cell lines to identify multiple opportunities for drug repurposing: Primary screen for TC32 cells (AID 1347089); also: nearly all actives have a fitted effect of over 60% in size
# Procedure, shortened: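 Luminescent ATP read-out (CellTiter-Glo) of metabolically active TC32 cells after 48 h exposure. Concentration-response curves came from 11-point (MIPE, 0.78 nM–46 µM) or 8-point (NPC, 0.59 nM–46 µM) primary titrations; follow-up used 11 points.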
# [2] = qHTS of pediatric cancer cell lines to identify multiple opportunities for drug repurposing: Primary screen for DAOY cells (AID 1347090); also: nearly all actives have a fitted effect of over 55% in size
# Procedure, shortened: (§1)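 Cell viability, CellTiter-Glo luminescence; 500-1,000 cells/well, 8- or 11-point titration, 48 h compound exposure at 37 degrees C, 5% CO2. Controls: DMSO neutral, bortezomib 2.3 µM final as positive.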
# [3] = qHTS of pediatric cancer cell lines to identify multiple opportunities for drug repurposing: Primary screen for SJ-GBM2 cells (AID 1347091)
# Procedure, shortened: as §1
# [4] = qHTS of pediatric cancer cell lines to identify multiple opportunities for drug repurposing: Primary screen for BT-37 cells (AID 1347094)
# Procedure, shortened: (§2)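 Phenotypic viability qHTS, 48 h compound exposure, CellTiter-Glo luminescence read-out; multi-concentration dosing so that potency and efficacy derive directly from the primary screen's curves.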
# [5] = qHTS of pediatric cancer cell lines to identify multiple opportunities for drug repurposing: Primary screen for NB-EBc1 cells (AID 1347095)
# Procedure, shortened: as §2
# [6] = qHTS of pediatric cancer cell lines to identify multiple opportunities for drug repurposing: Primary screen for Saos-2 cells (AID 1347097); also: nearly all actives have a fitted effect of over 40% in size
# Procedure, shortened: as §2
# [7] = qHTS of pediatric cancer cell lines to identify multiple opportunities for drug repurposing: Primary screen for SK-N-SH cells (AID 1347098); also: nearly all actives have a fitted effect of over 65% in size
# Procedure, shortened: (§3)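 Cells (500-1,000/well) rested 5 h, then received compounds for 48 h; metabolically active cells were measured by CellTiter-Glo luminescence. Final concentrations spanned up to 46 µM (MIPE, 11-point) or 0.59 nM-46 µM (NPC, 8-point) in primary screens, 11-point in follow-ups.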
# [8] = qHTS of pediatric cancer cell lines to identify multiple opportunities for drug repurposing: Primary screen for NB1643 cells (AID 1347099); also: nearly all actives have a fitted effect of over 50% in size
# Procedure, shortened: as §2
# [9] = qHTS of pediatric cancer cell lines to identify multiple opportunities for drug repurposing: Primary screen for LAN-5 cells (AID 1347100)
# Procedure, shortened: as §3
# [10] = qHTS of pediatric cancer cell lines to identify multiple opportunities for drug repurposing: Primary screen for BT-12 cells (AID 1347101); also: nearly all actives have a fitted effect of over 25% in size
# Procedure, shortened: as §3
# [11] = qHTS of pediatric cancer cell lines to identify multiple opportunities for drug repurposing: Primary screen for Rh18 cells (AID 1347102); also: nearly all actives have a fitted effect of over 65% in size
# Procedure, shortened: as §3
# [12] = qHTS of pediatric cancer cell lines to identify multiple opportunities for drug repurposing: Primary screen for RD cells (AID 1347104); also: nearly all actives have a fitted effect of over 55% in size
# Procedure, shortened: as §2
# [13] = qHTS of pediatric cancer cell lines to identify multiple opportunities for drug repurposing: Primary screen for A673 cells (AID 1347092); also: nearly all actives have a fitted effect of over 45% in size
# Procedure, shortened: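 Cell viability of A673 measured by CellTiter-Glo ATP luminescence after 48 hours compound exposure. Dilution series spanned 0.78 nM to 46 µM (MIPE, 11-point) or 0.59 nM to 46 µM (NPC, 8-point); bortezomib 2.3 uM positive control.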
# [14] = qHTS of pediatric cancer cell lines to identify multiple opportunities for drug repurposing: Primary screen for U-2 OS cells (AID 1347096); also: nearly all actives have a fitted effect of over 50% in size
# Procedure, shortened: as §3
# [15] = qHTS of pediatric cancer cell lines to identify multiple opportunities for drug repurposing: Primary screen for SK-N-MC cells (AID 1347093)
# Procedure, shortened: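 Metabolically active cells were quantified by ATP-dependent luminescence (CellTiter-Glo, 15 min at room temperature) following 48 h treatment. Cells had been plated at 500-1,000 per well and settled for 5 h beforehand.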
# [16] = qHTS of pediatric cancer cell lines to identify multiple opportunities for drug repurposing: Primary screen for OHS-50 cells (AID 1347103); also: nearly all actives have a fitted effect of over 40% in size
# Procedure, shortened: as §3
# Potency is read from the fitted curve at half-maximal effect.
SMILES,Potency [1],Potency [2],Potency [3],Potency [4],Potency [5],Potency [6],Potency [7],Potency [8],Potency [9],Potency [10],Potency [11],Potency [12],Potency [13],Potency [14],Potency [15],Potency [16]
CC(=O)Oc1ccc(C(c2ccc(OC(C)=O)cc2)c2ccccn2)cc1,inactive,inactive,inactive,inactive,inactive,inactive,inactive,inactive,inactive,inactive,inactive,inactive,,,,
CC(Cc1cccc(C(F)(F)F)c1)NCCOC(=O)c1ccccc1 (stereo unspecified),inactive,inactive,inactive,,,,inactive,inactive,inactive,inactive,inactive,inactive,inactive,inactive,,
CC(=O)O[C@]1(C(C)=O)CC[C@H]2[C@@H]3C[C@H](C)C4=CC(=O)CC[C@]4(C)[C@H]3CC[C@@]21C,inactive,inactive,inactive,inactive,inactive,,,inactive,,,inactive,,,inactive,33.5 µM (active),24.6 µM (active)
c1ccc(CNCCNCc2ccccc2)cc1,inactive,inactive,inactive,inactive,inactive,inactive,,inactive,inactive,inactive,inactive,inactive,,inactive,inactive,inactive
CN1C(CCl)Nc2cc(Cl)c(S(N)(=O)=O)cc2S1(=O)=O (stereo unspecified),inactive,inactive,inactive,inactive,inactive,inactive,inactive,inactive,inactive,inactive,,inactive,,inactive,,inactive
CC(C)(CO)[C@@H](O)C(=O)NCCCO,inactive,inactive,inactive,inactive,inactive,inactive,inactive,inactive,inactive,inactive,inactive,inactive,,inactive,,inactive
Cc1onc(-c2c(Cl)cccc2Cl)c1C(=O)N[C@@H]1C(=O)N2[C@@H]1SC(C)(C)[C@@H]2C(=O)O,inactive,inactive,inactive,inactive,inactive,inactive,inactive,inactive,inactive,inactive,inactive,inactive,,inactive,,
C[C@]12CC[C@@H]3c4ccc(O)cc4CC[C@H]3[C@@H]1C[C@@H](O)[C@@H]2O,inactive,inactive,inactive,inactive,,inactive,inactive,inactive,inactive,inactive,inactive,inactive,,inactive,inactive,
C[C@H]1[C@H](NC(=O)/C(=N/OC(C)(C)C(=O)O)c2csc(N)n2)C(=O)N1S(=O)(=O)O (stereo in doubt),inactive,inactive,inactive,inactive,inactive,inactive,inactive,inactive,inactive,inactive,,inactive,,inactive,inactive,inactive
Cc1ncc(CSSCc2cnc(C)c(O)c2CO)c(CO)c1O,inactive,inactive,inactive,inactive,inactive,inactive,inactive,inactive,inactive,inactive,inactive,inactive,,inactive,inactive,
O=C1OC2(c3ccc(O)cc3Oc3cc(O)ccc32)c2ccccc21,inactive,inactive,inactive,inactive,inactive,inactive,,inactive,inactive,inactive,,inactive,,inactive,inactive,inactive
COc1cc(C=C2CCC/C(=C\c3ccc(O)c(OC)c3)C2=O)ccc1O,0.938 µM (active),21.1 µM (active),23.7 µM (active),27.6 µM (active),,23.7 µM (active),15.4 µM (active),,7.5 µM (active),11 µM (active),,10.6 µM (active),,,,19.5 µM (active)
O=C1c2ccccc2C(=O)C1c1ccccc1,inactive,inactive,inactive,inactive,inactive,inactive,inactive,inactive,inactive,inactive,inactive,inactive,,inactive,inactive,inactive
CC(=O)[C@H]1CC[C@H]2[C@@H]3C[C@H](C)C4=CC(=O)CC[C@]4(C)[C@H]3[C@@H](O)C[C@]12C,inactive,inactive,inactive,inactive,inactive,inactive,inactive,inactive,inactive,,inactive,inactive,,,inactive,
Cc1cccc(C)c1NC(=O)CN1CCN(CCCC(c2ccc(F)cc2)c2ccc(F)cc2)CC1,inactive,inactive,21.1 µM (active),inactive,,inactive,inactive,inactive,,inactive,,inactive,,inactive,,
N[C@@H](CCC(=O)N[C@@H](CS)C(=O)NCC(=O)O)C(=O)O,inactive,inactive,inactive,inactive,,inactive,inactive,inactive,inactive,inactive,inactive,inactive,,inactive,,inactive

SMILES,Potency [1],Potency [2],Potency [3],Potency [4],Potency [5],Potency [6],Potency [7],Potency [8],Potency [9],Potency [10],Potency [11],Potency [12],Potency [13],Potency [14],Potency [15],Potency [16]
O=C1OC(c2ccc(O)cc2)(c2ccc(O)cc2)c2ccccc21,inactive,inactive,inactive,inactive,inactive,inactive,,,inactive,inactive,inactive,inactive,,,inactive,inactive
CCCCC(CC)CN=C(N)NC(N)=NCCCCCCN=C(N)NC(N)=NCC(CC)CCCC (stereo unspecified),21 µM (active),8.41 µM (active),1.06 µM (active),9.78 µM (active),,9.44 µM (active),4.33 µM (active),,5.31 µM (active),2.46 µM (active),8.41 µM (active),5.96 µM (active),,21.1 µM (active),5.31 µM (active),4.37 µM (active)
Cc1c(N(C)CS(=O)(=O)O)c(=O)n(-c2ccccc2)n1C,inactive,inactive,inactive,inactive,inactive,inactive,,inactive,inactive,inactive,inactive,inactive,,inactive,inactive,inactive
CC(=O)Oc1ccc(C(=C2CCCCC2)c2ccc(OC(C)=O)cc2)cc1,inactive,inactive,inactive,inactive,,inactive,inactive,inactive,inactive,inactive,inactive,inactive,,inactive,inactive,inactive
CCCCCCCCCCCCCCNCCO,inactive,inactive,inactive,inactive,inactive,inactive,,inactive,inactive,inactive,inactive,inactive,,inactive,inactive,
CN(C)CCOc1ccccc1Cc1ccccc1,inactive,inactive,inactive,inactive,inactive,inactive,,inactive,inactive,inactive,,inactive,,inactive,inactive,
OC[C@H]1O[C@@H](n2cnc3c(=S)nc[nH]c32)[C@H](O)[C@@H]1O,1.67 µM (active),0.422 µM (active),3.76 µM (active),0.389 µM (active),,15 µM (active),,0.75 µM (active),2.11 µM (active),9.78 µM (active),inactive,inactive,,,18.8 µM (active),0.55 µM (active)
COc1cc2c(cc1OC)C(=O)C(CC1CCN(Cc3ccccc3)CC1)C2 (stereo unspecified),inactive,inactive,inactive,inactive,inactive,inactive,,,,inactive,inactive,inactive,,inactive,inactive,
CC(C)n1nc(-c2cc3cc(O)ccc3[nH]2)c2c(N)ncnc21,2.1 µM (active),4.22 µM (active),0.596 µM (active),1.1 µM (active),0.944 µM (active),4.22 µM (active),,21.1 µM (active),8.41 µM (active),1.23 µM (active),6.68 µM (active),8.41 µM (active),,13.3 µM (active),0.299 µM (active),0.437 µM (active)
C=C1C(=C/C=C2\CCC[C@]3(C)[C@@H]([C@H](C)/C=C/[C@@H](O)C4CC4)CC[C@@H]23)C[C@@H](O)C[C@@H]1O,inactive,inactive,inactive,,,,,,,,inactive,inactive,,,,30.9 µM (active)
CCN(CCCc1ccccc1)CCCc1ccccc1,inactive,inactive,,,inactive,inactive,,inactive,inactive,,inactive,,inactive,,,
O=c1[nH]c(=O)n([C@H]2CCCO2)cc1F,inactive,inactive,,inactive,inactive,inactive,inactive,,inactive,inactive,inactive,inactive,inactive,inactive,,inactive
C#C[C@]1(OC(C)=O)CC[C@H]2[C@@H]3CCC4=C[C@@H](OC(C)=O)CC[C@@H]4[C@H]3CC[C@@]21C,inactive,inactive,inactive,,,,inactive,inactive,,,inactive,,,,,15.5 µM (active)
O=C(OCCOCCO)c1ccccc1Nc1cccc(C(F)(F)F)c1,inactive,inactive,,inactive,,,,inactive,,,inactive,inactive,inactive,inactive,inactive,
"Cc1c2oc3c(C)ccc(C(=O)N[C@@H]4C(=O)N[C@H](C(C)C)C(=O)N5CCC[C@H]5C(=O)N(C)CC(=O)N(C)[C@@H](C(C)C)C(=O)O[C@@H]4C)c3nc-2c(C(=O)N[C@@H]2C(=O)N[C@H](C(C)C)C(=O)N3CCC[C@H]3C(=O)N(C)CC(=O)N(C)[C@@H](C(C)C)C(=O)O[C@@H]2C)c(N)c1=O (I: T[dV]P[Sar][NMeV] / II: T[dV]P[Sar][NMeV]; ester I:1-I:C, II:1-II:C; linker I:N-II:N via Actinocin(9to1))",0.0149 µM (active),0.0211 µM (active),,0.0028 µM (active),inactive,0.0841 µM (active),0.0034 µM (active),,inactive,0.0069 µM (active),,0.0133 µM (active),0.0042 µM (active),0.0422 µM (active),,0.0347 µM (active)
